# Screens deposited in PubChem by Johns Hopkins Ion Channel Center.
# An excerpt weighted towards active compounds, which were near 1.6% of everything screened.
# KCNQ2 enhance = potentiators of rat KCNQ2 potassium channel. 0.54% of 310,000 active. Potassium voltage-gated channel subfamily KQT member 2 (Rattus norvegicus), O88943. B-score at 10 µM. CHO-K1 KCNQ2, FluxOR thallium flux fluorescence; hits give high values. AID 2239, 2010;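 active means fluorescence ratio B-score at least 3 SD of library B-scores, with initial fluorescence B-score within 3 of them, cut at about 5.3 in these data; same plate scores as AID 2156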;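 further: B-score of peak minus minimum over baseline fluorescence ratio after K+ and Tl+ stimulus; positive B-score means potentiation of KCNQ2 with more thallium influx and brighter signal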
# KCNQ2 block = rat KCNQ2 potassium channel inhibitors, primary screen, cell-based, CHO-K1, FluxOR thallium flux, B-score. Potassium voltage-gated channel subfamily KQT member 2 (Rattus norvegicus), O88943. 20 min; hits give low values. B-score at 10 µM. 1.1% of 310,000 active;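 active means fluorescence ratio B-score at most minus 3 library SDs, with starting brightness B-score within 2 library SDs, cut at about -5.5 in these data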
# Kir21 conf inh = mouse Kir2.1 channel blockers, retest, confirmation, cell-based, FluxOR thallium flux, duplicate. shares compounds with KCNQ2 enhance. Kir2.1-expressing cells, FluxOR thallium flux fluorescence; hits give low values. Tl flux remaining, % of negative control (hits give low values), % at 10 µM. 41% of 2,300 active. AID 2032, 2009;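 active means Primary-screen hit whose thallium flux fell at least 3 control SD below untreated wells in both duplicates, with normal baseline fluorescence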
# HEK293 ctr = parental HEK293 activity in Kir2.1 inhibitor counter-screen | shares compounds with KCNQ2 enhance | 19% of 2,300 active | FluxOR signal as % of negative control (100 = no effect), % at 10 µM | parental HEK293 cells, FluxOR thallium flux fluorescence; 0% = unstimulated blank wells;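 active means dye signal at least 3 control SD above or below untreated wells in both duplicates, raw fluorescence within 3, either direction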;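 further: percent is based on the flux ratio of peak minus minimum fluorescence over baseline F0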
# CHO-K1 Tl ctr = nonspecific thallium flux increase in parental CHO-K1, confirmation, counter-screen for KCNQ2 potentiator project, cell-based, FluxOR thallium flux, duplicate; parental CHO-K1 cells, FluxOR thallium flux fluorescence; zero = vehicle mean+3SD, 100% = vehicle-minus-blank window; AID 2282, 2010; activity increase over 3SD of controls, % at 10 µM; 43% of 1,200 active; shares compounds with KCNQ2 enhance;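 active means signal rise of at least 3 SD above the untreated control mean, in both duplicate wells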;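 further: counter screen of KCNQ2 potentiator hits so any rise reflects channel-independent effects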
# KCNQ1 sel pot = human KCNQ1 channel potentiation off-target, confirmation, selectivity assay for KCNQ2 potentiator project, cell-based, CHO, FluxOR thallium flux; AID 2283, 2010; activation over 3SD threshold, % at 10 µM; shares compounds with KCNQ2 enhance; 28% of 1,200 active; CHO KCNQ1 stable, FluxOR thallium flux fluorescence; beyond 3SD, as % of vehicle-control signal;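 active means fluorescence ratio rise of at least 3 SD of vehicle wells above their mean, in both replicate wells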
# Target sequence (P51787 whole entry, looked up): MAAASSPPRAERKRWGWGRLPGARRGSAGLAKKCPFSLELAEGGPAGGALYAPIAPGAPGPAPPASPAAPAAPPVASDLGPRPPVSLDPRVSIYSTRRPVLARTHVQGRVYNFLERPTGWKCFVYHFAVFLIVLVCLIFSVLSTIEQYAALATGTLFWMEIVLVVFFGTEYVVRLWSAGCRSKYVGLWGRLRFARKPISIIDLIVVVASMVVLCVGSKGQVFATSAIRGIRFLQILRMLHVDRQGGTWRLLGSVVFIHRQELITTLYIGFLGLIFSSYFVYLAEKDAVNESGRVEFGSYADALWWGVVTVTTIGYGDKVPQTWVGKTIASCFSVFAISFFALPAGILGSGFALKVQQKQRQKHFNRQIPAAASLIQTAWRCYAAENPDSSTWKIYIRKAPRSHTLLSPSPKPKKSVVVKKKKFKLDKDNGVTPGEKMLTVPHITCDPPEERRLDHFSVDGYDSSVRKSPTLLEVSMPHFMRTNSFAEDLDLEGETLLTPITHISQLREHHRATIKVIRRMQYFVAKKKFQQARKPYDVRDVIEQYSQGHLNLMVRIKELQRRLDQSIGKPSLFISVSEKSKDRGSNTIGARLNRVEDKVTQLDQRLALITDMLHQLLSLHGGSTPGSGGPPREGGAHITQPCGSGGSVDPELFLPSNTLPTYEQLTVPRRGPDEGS
# KCNQ2 pot confirm = rat KCNQ2 channel potentiators, confirmation, cell-based, CHO, FluxOR thallium flux, duplicate. 68% of 1,200 active. shares compounds with KCNQ2 enhance. CHO-KCNQ2 cells, FluxOR thallium flux fluorescence. potentiation, less the hit threshold, % at 10 µM;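 active means fluorescence ratio rising 3 SD or more over the vehicle control mean in both replicates, plus primary screen hit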;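 further: peak minus minimum thallium fluorescence divided by baseline after K/Tl stimulus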
# Kir2-1 sel = mouse Kir2.1 channel activation off-target, confirmation, selectivity assay for KCNQ2 potentiator project, cell-based, HEK293, FluxOR thallium flux. shares compounds with KCNQ2 enhance. HEK293 Kir2.1, FluxOR thallium flux fluorescence. activity over 3SD threshold, % at 10 µM. 2% of 1,200 active;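 active means fluorescence ratio rise of at least 3 SD above the vehicle-control mean, seen in both replicates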
# KCNQ2 W236L pot = potentiators of retigabine-insensitive KCNQ2 W236L, mechanism study for KCNQ2 potentiator project, cell-based, rat KCNQ2 W236L, CHO, automated patch clamp; current increase over 3SD of negative controls (%), hits give high values, % at 25 µM; automated patch clamp current; 10% of 940 active; shares compounds with KCNQ2 enhance;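 active means current increase at least 3 SD of the untreated controls above them in both duplicate recordings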
# Hits are given with their value; . = inactive; / = no result shown; ! = not active in a repeat.
SMILES,KCNQ2 enhance,KCNQ2 block,Kir21 conf inh,HEK293 ctr,CHO-K1 Tl ctr,KCNQ1 sel pot,KCNQ2 pot confirm,Kir2-1 sel,KCNQ2 W236L pot
O=[N+]([O-])c1ccc(NCc2ccc(Cl)cc2)nc1,.,.,/,/,/,/,/,/,/
CN(CC(=O)Nc1ccc(F)cc1)C(=O)COC(=O)c1cc(S(=O)(=O)N(C)C)ccc1N1CCCC1,/,.,/,/,/,/,/,/,/
CC(C)(C)c1cc(C(=O)NNC(=O)c2ccc(Cl)cc2)no1,9.1,.,.,266%,1.4,88,5.3,.,.
Cc1ccc(S(=O)(=O)c2c(C)nn(C(C)(C)C)c2OC(=O)C(C)C)cc1,/,.,/,/,/,/,/,/,/
COc1ccc(Cl)cc1C(=O)NCCN(C)C,.,.,/,/,/,/,/,/,/
CC(CC(=O)NCc1ccc(Cl)cc1)c1ccccc1 (stereo unspecified),5.9,.,.,.,.,.,.,.,.
Cc1ccc(CNCCC2=CCCCC2)cc1,.,.,37.5%,68.5%,/,/,/,/,/
O=C(COc1c(Br)cc(Br)cc1Br)N/N=C/c1ccco1,6.3,.,.,.,.,.,.,.,/
O=C(Nc1ccc(S(=O)(=O)Nc2ncccn2)cc1)c1ccccc1Br,.,.,/,/,/,/,/,/,/
CN(C)c1cccc(C(=O)OCC(=O)Nc2ccccc2-c2ccccc2)c1,.,.,/,/,/,/,/,/,/
COc1ccccc1C(CNC(=O)c1cccc(S(=O)(=O)NCc2ccccc2)c1)N(C)C (stereo unspecified),.,.,/,/,/,/,/,/,/
CCOC(=O)c1c(C)[nH]c(C(=O)COC(=O)CNC(=O)c2ccc(Cl)cc2Cl)c1C,/,.,/,/,/,/,/,/,/
Cc1cc2ccccn2c1C(=O)Nc1cccc(Cl)c1,/,.,/,/,/,/,/,/,/
COc1ccc(OC)c(NC(=O)C(=O)NNC(=O)C23CC4CC(CC(C4)C2)C3)c1,8.67,.,.,272.0%,.,.,7.5,.,.
O=C(COC(=O)C1CCN(c2ccc(C(F)(F)F)cn2)CC1)NCCc1ccccc1,.,.,/,/,/,/,/,/,/
CCOC(=O)C1CCN(C(=O)c2ccccc2CCc2ccccc2)CC1,/,.,/,/,/,/,/,/,/
Cc1cc(C)cc(OCC(=O)N/N=C/c2ccco2)c1,/,.,/,/,/,/,/,/,/
COc1ccccc1C(CNC(=O)C(C)Oc1ccc(Br)cc1)N1CCCC1 (stereo unspecified),.,.,.,.,/,/,/,/,/
CC(C)c1ccc(OCC(O)CNC(C)c2ccccc2)cc1 (stereo unspecified),.,.,28%,.,/,/,/,/,/
Cc1ccc(SCCC(=O)OCC(=O)NCC2CCCCC2)cc1,/,.,/,/,/,/,/,/,/
Cc1cc(OCC(O)CN2CCc3ccccc3C2)cc(C(C)C)c1 (stereo unspecified),/,.,53.0%,.,/,/,/,/,/
CC(Cc1ccc(O)c(O)c1)C(C)Cc1ccc(O)c(O)c1 (stereo unspecified),/,.,17.5%,55.5%,/,/,/,/,/
O=C(NNC(=O)c1ccc2c(c1)OCO2)NC1CCCCC1,/,.,/,/,/,/,/,/,/
Cc1ccc(CN(C(=O)COc2cccc(C)c2C)C2CCS(=O)(=O)C2)o1 (stereo unspecified),.,.,/,/,/,/,/,/,/
COc1ccc(CN(C)C(=O)c2ccc(COc3ccccc3)cc2)c(OC)c1,/,.,/,/,/,/,/,/,/
SMILES,KCNQ2 enhance,KCNQ2 block,Kir21 conf inh,HEK293 ctr,CHO-K1 Tl ctr,KCNQ1 sel pot,KCNQ2 pot confirm,Kir2-1 sel,KCNQ2 W236L pot
COc1ccc(/C=C/C(=O)N2CCCc3ccccc32)c(OC)c1,/,.,/,/,/,/,/,/,/
CCN1CCN(C(=O)c2cn(CCOC)c(=O)c3c2c2ccccc2n3C)CC1,.,.,/,/,/,/,/,/,/
CC(O)CNCCCOc1ccc(Cl)cc1C(C)(C)C (stereo unspecified),/,.,32.5%,.,/,/,/,/,/
O=C(CNC(=O)c1ccc(Br)o1)NNC(=O)c1ccccc1F,/,.,/,/,/,/,/,/,/
Fc1ccc(-c2csc(NC(=S)Nc3ccccc3)n2)cc1,8.78,.,.,.,26.5,.,.,.,.
CCn1cc(C(=O)NC2CCCc3c2cnn3-c2cccc(C)c2C)cn1 (stereo unspecified),/,.,/,/,/,/,/,/,/
Cc1ccc(OCCCC(=O)NC2CCCCC2)cc1,/,.,/,/,/,/,/,/,/
CN(C(=O)c1ccccc1F)C(c1ccccc1)c1ccccc1,/,.,66%,.,/,/,/,/,/
O=C(NCc1ccc2c(c1)CCO2)Nc1cccc(C(F)(F)F)c1,7.1,.,.,.,3.1,20,25,.,.
CC(=O)N1CCN(c2ccccc2NC(=O)COc2cc(C)cc(C)c2)CC1,/,.,/,/,/,/,/,/,/
CCCCNC(=O)NNC(=O)COc1cccc(C)c1C,.,.,/,/,/,/,/,/,/
Fc1ccc([C@@H]2CCNC[C@H]2COc2ccc3c(c2)OCO3)cc1,.,-6!,34%,.,/,/,/,/,/
COc1cccc2sc(Nc3nnc(-c4ccc(F)cc4)o3)nc12,20,.,.,468%,.,.,60,.,.
Cc1cc(NC(=O)C(C)SCC(=O)OCc2c(Cl)cccc2Cl)no1 (stereo unspecified),/,.,/,/,/,/,/,/,/
Cc1ccc(NC(=O)Cn2nnc(C(=O)NCc3cccs3)c2N)cc1F,/,.,/,/,/,/,/,/,/
Cc1cc(C(=O)Nc2cccc3ccccc23)c(C)o1,.,.,/,/,/,/,/,/,/
CCn1c2ccccc2c2cc(NC(=O)CN3CCCC3)ccc21,.,.,/,/,/,/,/,/,/
O=C(/C=C/c1ccc([N+](=O)[O-])cc1)NCCSc1ccccc1,.,.,/,/,/,/,/,/,/
Cc1ccc(S(=O)(=O)N2CCCC2)cc1C(=O)N1CCN(Cc2ccccc2)CC1,/,.,/,/,/,/,/,/,/
Cc1ccc(S(=O)(=O)Nc2c(Cl)c(Cl)c(O)c3ccccc23)cc1,6.4,.,.,.,.,67.8,.,.,.
